Screen size: about 5,500 compounds; about 2,000 (36%) were called active. Roughly 18% stayed inconclusive and do not appear here. Cut-off read from the data, not from the text of the source: active = normalized growth mostly below about 0.91 (no sharp cut-off); inconclusive = no clear call, values can overlap the other calls; inactive = mostly above about 0.92. This is one part of the list.
Test: chemical genetic growth profiling, strain panel (AID 1159580);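 note: tested at 20 µM; growth read once vehicle control cultures reached saturation at 30 °C; 1 = growth at the plate median or of vehicle wells; lower values mean less growth of the strain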
Conditions: S. cerevisiae deletion strains, growth OD

Measured: normalized growth

C1CNCCN1
inactive: locus YAL013W, strain DEP1, stronger effect = lower value 1.01 | locus YAL021C, strain ccr4, stronger effect = lower value 0.999 | locus YAL026C, strain drs2, stronger effect = lower value 1.02 | locus YAL030W, strain snc1, stronger effect = lower value 1.01 | locus YBL061C, strain skt5, stronger effect = lower value 1.02 | locus YBR009C, strain hhf1, stronger effect = lower value 1.01 | locus YBR021W, strain FUR4, stronger effect = lower value 0.979 | locus YBR023C, strain chs3, stronger effect = lower value 1.02 | locus YBR171W, strain sec66, stronger effect = lower value 1.02 | locus YBR229C, strain ROT2, stronger effect = lower value 0.997 | locus YBR231C, strain swc5, stronger effect = lower value 0.997 | locus YBR279W, strain paf1, stronger effect = lower value 1.01 | locus YCL011C, strain gbp2, stronger effect = lower value 1.01 | locus YCL016C, strain dcc1, stronger effect = lower value 1.01 | locus YCL029C, strain bik1, stronger effect = lower value 0.997 | locus YCL061C, strain MRC1, stronger effect = lower value 1 | locus YCL069W, strain vba3, stronger effect = lower value 1.01 | locus YCR088W, strain abp1, stronger effect = lower value 1.01 | locus YDL005C, strain med2, stronger effect = lower value 1.02 | locus YDL035C, strain GPR1, stronger effect = lower value 1.01 | locus YDL040C, strain nat1, stronger effect = lower value 1.01 | locus YDL074C, strain BRE1, stronger effect = lower value 1.03 | locus YDL101C, strain DUN1, stronger effect = lower value 1.02 | locus YDL134C, strain PPH21, stronger effect = lower value 1.01 | locus YDL185W, strain tfp1, stronger effect = lower value 1.02 | locus YDL192W, strain arf1, stronger effect = lower value 0.999 | locus YDR001C, strain nth1, stronger effect = lower value 1.01 | locus YDR069C, strain doa4, stronger effect = lower value 1.01 | locus YDR101C, strain arx1, stronger effect = lower value 0.987 | locus YDR137W, strain rgp1, stronger effect = lower value 1.03 | locus YDR150W, strain NUM1, stronger effect = lower value 1 | locus YDR159W, strain sac3, stronger effect = lower value 1.04 | locus YDR162C, strain NBP2, stronger effect = lower value 1.02 | locus YDR195W, strain ref2 1 | locus YDR297W, strain sur2, stronger effect = lower value 1.01 | locus YDR318W, strain mcm21, stronger effect = lower value 0.998 | locus YDR334W, strain swr1, stronger effect = lower value 1.01 | locus YDR335W, strain msn5, stronger effect = lower value 1.01 | locus YDR388W, stronger effect = lower value 0.996 | locus YDR392W, strain spt3, stronger effect = lower value 0.962 | locus YDR502C, strain sam2, stronger effect = lower value 0.999 | locus YEL003W, strain gim4, stronger effect = lower value 1.01 | locus YEL037C, strain rad23, stronger effect = lower value 1.01 | locus YEL061C, strain CIN8 (second series), stronger effect = lower value 1.01 | locus YEL061C, strain CIN8, stronger effect = lower value 1 | locus YER015W, strain faa2, stronger effect = lower value 0.999 | locus YER016W, strain bim1, stronger effect = lower value 0.999 | locus YER110C, stronger effect = lower value 0.988 | locus YER111C, strain swi4, stronger effect = lower value 1.02 | locus YER155C, strain BEM2 (second series), stronger effect = lower value 1 | locus YER155C, strain BEM2, stronger effect = lower value 1.01 | locus YER167W, strain BCK2, stronger effect = lower value 1.01 | locus YFR010W, strain ubp6, stronger effect = lower value 1.01 | locus YGL078C, strain dbp3, stronger effect = lower value 0.99 | locus YGL086W, strain mad1, stronger effect = lower value 0.996 | locus YGL167C, strain pmr1, stronger effect = lower value 1.02 | locus YGL173C, strain kem1, stronger effect = lower value 1.02 | locus YGL227W, strain vid30, stronger effect = lower value 1.01 | locus YGL240W, strain doc1, stronger effect = lower value 1.01 | locus YGL248W, strain PDE1, stronger effect = lower value 1 | locus YGL253W, strain hxk2, stronger effect = lower value 0.992 | locus YGR078C, strain PAC10, stronger effect = lower value 1 | locus YGR135W, strain pre9, stronger effect = lower value 1.01 | locus YGR229C, strain SMI1, stronger effect = lower value 1.02 | locus YGR252W, strain gcn5, stronger effect = lower value 0.948 | locus YHR013C, strain ard1, stronger effect = lower value 1.03 | locus YHR027C, strain rpn1, stronger effect = lower value 1.02 | locus YHR030C, strain SLT2, stronger effect = lower value 1.02 | locus YHR079C, strain IRE1 (second series), stronger effect = lower value 0.988 | locus YHR079C, strain IRE1, stronger effect = lower value 1.03 | locus YHR094C, strain hxt1, stronger effect = lower value 1 | locus YHR129C, strain ARP1, stronger effect = lower value 1.01 | locus YHR142W, strain chs7, stronger effect = lower value 1.02 | locus YHR200W, strain rpn10, stronger effect = lower value 1.01 | locus YIL066C, strain RNR3, stronger effect = lower value 1.01 | locus YIL073C, strain SPO22, stronger effect = lower value 0.983 | locus YIL125W, strain kgd1, stronger effect = lower value 1 | locus YIR030C, strain dcg1, stronger effect = lower value 1 | locus YJL092W, strain hpr5, stronger effect = lower value 1.01 | locus YJL095W, strain BCK1 (second series), stronger effect = lower value 1.02 | locus YJL095W, strain BCK1, stronger effect = lower value 1.01 | locus YJL115W, strain asf1, stronger effect = lower value 1.01 | locus YJL129C, strain trk1, stronger effect = lower value 1.01 | locus YJL134W, strain LCB3, stronger effect = lower value 1.01 | locus YJL154C, strain vps35, stronger effect = lower value 1.02 | locus YJL164C, strain tpk1, stronger effect = lower value 1.01 | locus YJL166W, strain qcr8, stronger effect = lower value 1.02 | locus YJL168C, strain set2, stronger effect = lower value 0.994 | locus YJL187C, strain SWE1 (second series), stronger effect = lower value 1.02 | locus YJL187C, strain SWE1, stronger effect = lower value 1.01 | locus YJR043C, strain POL32, stronger effect = lower value 1.01

From PubChem BioAssay AID1159580 (chemical genetic matrix, 2015)
